Reference: PubChem BioAssay (NCI)
About 79,000 compounds went through this panel and 15% of them were active in at least one assay; those are over-represented in the sample as a whole. A number with no mark means an inactive call. Active and inactive are the calls of the source. No stated cut-off is given here; in the data, active means growth inhibition above about 70%; inactive means the rest.

Legend:
[1] = NCI Yeast Anticancer Drug Screen. Data for the rad50 strain (AID 155);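 further: 0% = growth of vehicle-only cultures of the same strain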; conditions: S. cerevisiae rad50 strain growth inhibition; at 50.0 µM; hits give high values
Procedure, shortened: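 Inhibition values express reduced yeast growth in compound-treated cultures relative to vehicle-treated controls.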

[2] = NCI Yeast Anticancer Drug Screen. Data for the mec2-1 strain (AID 157); conditions: S. cerevisiae mec2-1 strain, at 50.0 µM, hits give high values
Procedure, shortened: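 Vehicle-treated cultures served as reference for growth inhibition of compound-exposed mec2-1 yeast.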

[3] = NCI Yeast Anticancer Drug Screen. Data for the sgs1 mgt1 strain (AID 161);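 further: 0% = growth of cultures given vehicle only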; conditions: S. cerevisiae sgs1 mgt1 strain, at 50.0 µM, hits give high values
Procedure, shortened: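 Mutant yeast exposed to compound; growth scored against vehicle-only wells.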

[4] = NCI Yeast Anticancer Drug Screen. Data for the cln2 rad14 strain (AID 165);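 further: 0% = growth equal to vehicle treated cultures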; conditions: S. cerevisiae cln2 rad14 strain, at 50.0 µM, hits give high values
Procedure, shortened: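 Each compound was tested on cln2 rad14 yeast. Inhibition of growth was calculated against vehicle-exposed controls.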

[5] = NCI Yeast Anticancer Drug Screen. Data for the bub3 strain (AID 167); conditions: S. cerevisiae bub3 mutant strain, at 50.0 µM, hits give high values
Procedure, shortened: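 Steps: expose the mutant yeast strain to compound; grow alongside vehicle-treated cultures; measure growth; express inhibition against the vehicle cultures.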

[6] = NCI Yeast Anticancer Drug Screen. Data for the mlh1 rad18 strain (AID 175); conditions: S. cerevisiae mlh1 rad18 strain growth inhibition; at 50.0 µM; hits give high values
Procedure, shortened: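 Vehicle-treated cultures served as the reference for growth inhibition in a yeast strain carrying DNA damage repair alterations exposed to each compound.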

Row | Compound | growth inhibition [1] | growth inhibition [2] | growth inhibition [3] | growth inhibition [4] | growth inhibition [5] | growth inhibition [6]
1 | CCOC(=O)/C=C/C(=O)NNS(=O)(=O)CCC(N)C(=O)O (configuration not stated) | -6.65% | 13.4% | 0.5% | 2.8% | 6.8% | 0.45%
2 | CC(=O)OC1Cc2ccccc2C1OC(C)=O (configuration not stated) | -1.9% | 9.4% | -8.8% | -9.8% | -19.4% | 7.1%
3 | Cc1ccc(N=C2C(=Nc3ccc(C)cc3)N(c3ccc(C)cc3)C(=S)N2C(=O)c2ccccc2)cc1 | -5.4% | -27.1% | 7.9% | 26.3% | -29.6% | -13.1%
4 | COc1ccc(-c2cc(-c3ccc(OC)cc3)cc(-c3ccc(OC)cc3)c2)cc1 | -19.5% | -22.8% | -14.9% | -27.8% | -14% | -16.6%
5 | CCC1(c2ccccc2)CCCC/C1=N/NC(N)=O (configuration not stated) | 2.55% | -16.6% | -0.8% | 2.2% | -6.05% | -8.7%
6 | Cc1ccccc1N1C(N)=C(C#N)C(C#N)(C#N)C1c1ccccc1 (configuration not stated) | 8.8% | 22.2% | -14.6% | -10.6% | -12.4% | 87.8% (active)
7 | CC12CCC(=O)C=C1CCC1C2C(=O)CC2(C)C1CCC2(O)C(=O)Cn1c(=O)cc[nH]c1=O (configuration not stated) | 10.1% | 7.75% | 25.6% | 11.8% | 0.3% | 7.65%
8 | CCn1c(=O)c2nc(SC)sc2n(-c2ccc(C)cc2)c1=O | -21.2% | -0.6% | -5.7% | 9.7% | 2% | 20.9%
9 | CC(=O)c1c(C)[nH]c(-c2ccccc2)c1NS(=O)(=O)c1ccc(N)cc1 | -0.2% | -3.45% | 25.4% | -13% | 4% | 8.95%
10 | Clc1cccc(Cl)c1C(Nc1ncccn1)Nc1ncccn1 | 12.2% | 14.8% | 12.1% | -16.4% | 9.6% | 20.4%
11 | Brc1c(-c2ccccc2)oc2nc3ccccc3nc12 | 17.2% | 0.2% | 0.2% | 7.45% | 12.6% | 3.8%
12 | COc1c(O)ccc(C(=O)O)c1N | 13% | 6.55% | 14.1% | 10.1% | 8.95% | -17.4%
13 | COC(=O)c1c2cccccc-2c(C(=O)OC)c1N | 15% | 17.9% | 28.8% | -24.8% | 36% | 42.6%
14 | Nc1ccc(C(=O)NN2C(=O)C(Cl)C2c2cccc(O)c2)cc1 (configuration not stated) | -4.45% | -41.7% | -35.1% | -14.2% | 4.3% | -6.55%
15 | O=C(C[n+]1cccc(Cl)c1)c1ccccc1 | -3.55% | 7.9% | 7.9% | -9.7% | -4.85% | -0.5%
16 | O=C(CCC1CCCCC1)OCC1CCCO1 (configuration not stated) | 42.1% | 20.9% | 41.1% | 3.75% | 24.6% | 48.1%
17 | CCOc1cc(/C=C2\N=C(c3ccccc3)OC2=O)ccc1O | 5% | 1.2% | 2.6% | -50.8% | -12.8% | -2.75%
18 | CCNc1ncc2nc(CC(=O)OC)c(=O)n(CC)c2n1 | -10.3% | 1.6% | 4.75% | -75.6% | 10.5% | -4.4%
19 | O=C1c2ccccc2C2(O)Nc3cc(O)ccc3C12O (configuration not stated) | -24.6% | -23.1% | -15.1% | -14.1% | -11.8% | -19.6%
20 | CCCCCCCCCCCCCCCCCC(=O)OCC([N+](=O)[O-])([N+](=O)[O-])[N+](=O)[O-] | -9.3% | -1.3% | -5.3% | -19% | -26.1% | 1.9%
21 | Cc1ccc(C2OC2C(=O)c2ccccc2)cc1 (configuration not stated) | 0.05% | 0.25% | -19.5% | -48.5% | -36% | 5.85%

Row | Compound | growth inhibition [1] | growth inhibition [2] | growth inhibition [3] | growth inhibition [4] | growth inhibition [5] | growth inhibition [6]
22 | CSC1NC(c2ccccc2)=C(C#N)C(=O)N1C1OCC(OC(C)=O)C(OC(C)=O)C1OC(C)=O (configuration not stated) | -9.1% | -15.6% | -39.2% | 4.75% | 3.4% | -1.5%
23 | c1ccn2cncc2c1 | 17% | 17% | 13.1% | 23.1% | 20.7% | 15.1%
24 | O=C1/C(=C/c2ccc(Cl)cc2)COc2ccc(Br)cc21 | 26.1% | 4.85% | -5.1% | 6.7% | 1.8% | -2.45%
25 | CC(C)(N)CNCCO | -3.25% | 2.05% | -8.9% | -18.1% | -1.7% | 0.4%
26 | Nc1cccc(SC2CC(=O)N(c3ccc4c(c3)OCO4)C2=O)c1 (configuration not stated) | 90.4% (active) | 92.8% (active) | 91.5% (active) | 79.2% (active) | 91.7% (active) | 85.3% (active)
27 | CCCCCC(CN(C)C)C(=O)CC(SCC)c1ccccc1 (configuration not stated) | 27.7% | 20.4% | 8.85% | 1.05% | 18.6% | 16.8%
28 | CCCCNCCCC(C(=O)O)c1ccccc1 (configuration not stated) | 2.1% | -3.4% | 3.8% | -10.3% | -35.2% | 6.75%
29 | CCOC(=O)C(N)CSSCC(N)C(=O)OCC (configuration not stated) | 5.55% | -3.35% | -4.4% | -11.6% | 8.95% | -4.85%
30 | COC(=O)C1(CC(=O)/C=C/c2ccccc2)NC(=S)NC(=O)C1C#N (configuration not stated) | 15.7% | -3.65% | -8.4% | 10.1% | -19.9% | 9.9%
31 | CC1C2CC(CC2O)C1(C)C (configuration not stated) | 11.3% | 16.6% | 18.1% | 24.4% | 6.3% | 15.9%
32 | COc1cc2c3c(c1)CCCN3CCC2 | -40.6% | -17% | -20.5% | -4.95% | 13.2% | -17.6%
33 | O=C(Cc1nc2ccc([N+](=O)[O-])cc2[nH]c1=O)C(=O)Nc1ccccc1[N+](=O)[O-] | 25.6% | 8.8% | 11.1% | 12.2% | 15.8% | 6.05%
34 | Cc1csc2c1-n1cccc1C2=O | 5.5% | 1% | -17.8% | 12.2% | -19.4% | 24.3%
35 | CC(C)CCc1c(N)nc(N)[nH]c1=O | 6.8% | -13.6% | -8.6% | -42% | 1% | 3.75%
36 | CC(=O)CC(=O)C(F)(F)F | 14% | -3.35% | -20.5% | 9.8% | 7.3% | 4.75%
37 | CCCCCCOC(=O)CCBr | 5% | 2.35% | -3.15% | -4.55% | 4.55% | 1.4%
38 | O=C(NCc1ccccc1)NCc1ccccc1 | -25.5% | -0.65% | -2.5% | -13.8% | -18.4% | -4.5%
39 | O=C1c2ccccc2CC12CCC1(CC2)OCCO1 | -14% | -1% | 3.55% | 26.6% | -12.5% | -23.6%
40 | CC(C)NC(=O)c1ccccc1Sc1ccccc1CN(C)C(C)C | -11.3% | 5.5% | 7.1% | 6.55% | 8.9% | 6.75%
41 | CC(CCNC(=S)S)CC(C)(C)C.[Zn+2] (configuration not stated) | 9.75% | 15.1% | -7.55% | -36% | -4.65% | -1%
42 | CNC(=O)CNC(=O)C(Cc1ccc(NC(=O)CCCCC(C)=O)cc1)NC(=O)C(CCC(=O)OCc1ccccc1)NC(=O)OC(C)(C)C (configuration not stated) | -19.6% | -23.6% | -26.1% | 0% | -30.1% | -17.1%
